Assay results as given in PubChem BioAssay AID1159580 (chemical genetic matrix, 2015).
The whole screen tested about 5,500 compounds, of which about 2,000 (36%) were called active. About 18% were inconclusive and are not listed. No stated cut-off is given here; in the data, active means normalized growth mostly below about 0.91 (no sharp cut-off); inconclusive means no clear call, values can overlap the other calls; inactive means mostly above about 0.92. The list shows a part of the results.

Experiment: chemical genetic growth profiling, strain panel (AID 1159580);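 further: tested at 20 µM; growth read once vehicle control cultures reached saturation at 30 °C; 1 = growth at the plate median or of vehicle wells; lower values mean less growth of the strain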
Settings: S. cerevisiae deletion strains, growth OD

Measured: normalized growth

CCNc1nc(Cl)nc(NCC)n1
inactive: locus YAL013W, strain DEP1, hits give low values 1 | locus YAL021C, strain ccr4, hits give low values 0.983 | locus YAL026C, strain drs2, hits give low values 1 | locus YAL030W, strain snc1, hits give low values 0.992 | locus YBL061C, strain skt5, hits give low values 0.991 | locus YBR009C, strain hhf1, hits give low values 0.995 | locus YBR021W, strain FUR4, hits give low values 1.03 | locus YBR023C, strain chs3, hits give low values 0.995 | locus YBR171W, strain sec66, hits give low values 0.99 | locus YBR229C, strain ROT2, hits give low values 0.993 | locus YBR231C, strain swc5, hits give low values 0.993 | locus YBR279W, strain paf1, hits give low values 1 | locus YCL011C, strain gbp2, hits give low values 1 | locus YCL016C, strain dcc1, hits give low values 1.01 | locus YCL029C, strain bik1, hits give low values 0.999 | locus YCL061C, strain MRC1, hits give low values 0.989 | locus YCL069W, strain vba3, hits give low values 0.968 | locus YCR088W, strain abp1, hits give low values 0.995 | locus YDL005C, strain med2, hits give low values 0.988 | locus YDL035C, strain GPR1, hits give low values 1 | locus YDL040C, strain nat1, hits give low values 0.999 | locus YDL074C, strain BRE1, hits give low values 0.975 | locus YDL101C, strain DUN1, hits give low values 1.01 | locus YDL134C, strain PPH21, hits give low values 1.01 | locus YDL185W, strain tfp1, hits give low values 0.991 | locus YDL192W, strain arf1, hits give low values 1 | locus YDR001C, strain nth1, hits give low values 0.998 | locus YDR069C, strain doa4, hits give low values 0.979 | locus YDR101C, strain arx1, hits give low values 0.994 | locus YDR137W, strain rgp1, hits give low values 1.01 | locus YDR150W, strain NUM1, hits give low values 0.971 | locus YDR159W, strain sac3, hits give low values 0.979 | locus YDR162C, strain NBP2, hits give low values 0.97 | locus YDR195W, strain ref2 0.942 | locus YDR297W, strain sur2, hits give low values 0.982 | locus YDR318W, strain mcm21, hits give low values 1 | locus YDR334W, strain swr1, hits give low values 0.996 | locus YDR335W, strain msn5, hits give low values 0.989 | locus YDR388W, hits give low values 1 | locus YDR392W, strain spt3, hits give low values 1.01 | locus YDR502C, strain sam2, hits give low values 1.01 | locus YEL003W, strain gim4, hits give low values 1.01 | locus YEL037C, strain rad23, hits give low values 1 | locus YEL061C, strain CIN8 (second series), hits give low values 0.997 | locus YEL061C, strain CIN8, hits give low values 0.997 | locus YER015W, strain faa2, hits give low values 1 | locus YER016W, strain bim1, hits give low values 1.01 | locus YER110C, hits give low values 0.996 | locus YER111C, strain swi4, hits give low values 0.996 | locus YER155C, strain BEM2 (second series), hits give low values 0.973 | locus YER155C, strain BEM2, hits give low values 1 | locus YER167W, strain BCK2, hits give low values 1 | locus YFR010W, strain ubp6, hits give low values 1 | locus YGL078C, strain dbp3, hits give low values 1 | locus YGL086W, strain mad1, hits give low values 1 | locus YGL167C, strain pmr1, hits give low values 1 | locus YGL173C, strain kem1, hits give low values 0.99 | locus YGL227W, strain vid30, hits give low values 0.978 | locus YGL240W, strain doc1, hits give low values 0.986 | locus YGL248W, strain PDE1, hits give low values 1.03 | locus YGL253W, strain hxk2, hits give low values 0.993 | locus YGR078C, strain PAC10, hits give low values 0.989 | locus YGR135W, strain pre9, hits give low values 1 | locus YGR229C, strain SMI1, hits give low values 1 | locus YGR252W, strain gcn5, hits give low values 1.02 | locus YHR013C, strain ard1, hits give low values 0.998 | locus YHR027C, strain rpn1, hits give low values 1 | locus YHR030C, strain SLT2, hits give low values 0.98 | locus YHR079C, strain IRE1 (second series), hits give low values 1.01 | locus YHR094C, strain hxt1, hits give low values 1 | locus YHR129C, strain ARP1, hits give low values 0.96 | locus YHR142W, strain chs7, hits give low values 1.02 | locus YHR200W, strain rpn10, hits give low values 1.01 | locus YIL066C, strain RNR3, hits give low values 1.01 | locus YIL073C, strain SPO22, hits give low values 1.09 | locus YIL125W, strain kgd1, hits give low values 1 | locus YIR030C, strain dcg1, hits give low values 1.01 | locus YJL092W, strain hpr5, hits give low values 1 | locus YJL095W, strain BCK1 (second series), hits give low values 0.994 | locus YJL095W, strain BCK1, hits give low values 0.994 | locus YJL115W, strain asf1, hits give low values 1 | locus YJL129C, strain trk1, hits give low values 0.986 | locus YJL134W, strain LCB3, hits give low values 0.993 | locus YJL154C, strain vps35, hits give low values 0.992 | locus YJL164C, strain tpk1, hits give low values 0.999 | locus YJL166W, strain qcr8, hits give low values 0.987 | locus YJL168C, strain set2, hits give low values 1.01 | locus YJL187C, strain SWE1 (second series), hits give low values 1
